{"source": "the supplement of paper PMC6658780", "note": "Counter-ions that a name gives are not always drawn. ± gives the standard deviation of the averaged measurements.", "data": [{"tested_on": "Escherichia coli ATCC BAA-2469", "experiment": "percent growth inhibition of drug alone vs DMSO control; higher = more growth inhibition", "conditions": "antibiotic (0.125x MIC): none (0.1% DMSO); 7 µM", "protocol": "(§1)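 Prestwick drugs tested at 20 uM and 7 uM with an antibiotic at 0.125x MIC (16 mg/L when MIC >128 mg/L) against E. coli ATCC BAA-2469 (NDM-1) in CAMHB, 384-well plates, duplicate runs. Percent growth inhibition was computed from OD600 (24 h minus 0 h) relative to DMSO wells. Drug + DMSO-only wells are also given. […]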", "units": {"percent growth inhibition of drug alone": "%"}, "values": [{"smiles": "NCC1(CC(=O)O)CCCCC1", "note": "[Gabapentin]", "percent growth inhibition of drug alone": "-0.379 ± 0.84"}, {"smiles": "O=C([O-])c1ccccc1-c1c2cc(Br)c(=O)cc-2oc2[c]([Hg+])c([O-])c(Br)cc12.[Na+].[Na+].[OH-]", "note": "[Merbromin]", "percent growth inhibition of drug alone": "0.201 ± 1.7"}, {"smiles": "C[C@]12CC[C@H](O)C[C@@H]1CC[C@@H]1[C@@H]2CC[C@]2(C)C(=O)CC[C@@H]12", "note": "[Epiandrosterone]", "percent growth inhibition of drug alone": "-0.756 ± 0.88"}, {"smiles": "CN1[C@@H]2CC[C@H]1C[C@@H](OC(=O)C(CO)c1ccccc1)C2", "note": "(some centres not stated) [Atropine sulfate monohydrate]", "percent growth inhibition of drug alone": "1.11 ± 0.46"}, {"smiles": "Oc1cc(Cl)ccc1Oc1ccc(Cl)cc1Cl", "note": "[Triclosan]", "percent growth inhibition of drug alone": "103 ± 3.2"}, {"smiles": "O=C(CCCN1CCC2(CC1)C(=O)NCN2c1ccccc1)c1ccc(F)cc1", "note": "[Spiperone]", "percent growth inhibition of drug alone": "3 ± 1.4"}]}, {"tested_on": "Escherichia coli ATCC BAA-2469", "experiment": "percent growth inhibition of drug alone vs DMSO control; higher = more growth inhibition", "conditions": "antibiotic (0.125x MIC): none (0.1% DMSO); 20 µM", "protocol": "as §1", "units": {"percent growth inhibition of drug alone": "%"}, "values": [{"smiles": "NCC1(CC(=O)O)CCCCC1", "note": "[Gabapentin]", "percent growth inhibition of drug alone": "-1.41 ± 0.8"}, {"smiles": "O=C([O-])c1ccccc1-c1c2cc(Br)c(=O)cc-2oc2[c]([Hg+])c([O-])c(Br)cc12.[Na+].[Na+].[OH-]", "note": "[Merbromin]", "percent growth inhibition of drug alone": "38.2 ± 18"}, {"smiles": "C[C@]12CC[C@H](O)C[C@@H]1CC[C@@H]1[C@@H]2CC[C@]2(C)C(=O)CC[C@@H]12", "note": "[Epiandrosterone]", "percent growth inhibition of drug alone": "1.48 ± 2.3"}, {"smiles": "CN1[C@@H]2CC[C@H]1C[C@@H](OC(=O)C(CO)c1ccccc1)C2", "note": "(some centres not stated) [Atropine sulfate monohydrate]", "percent growth inhibition of drug alone": "-0.0722 ± 0.38"}, {"smiles": "Oc1cc(Cl)ccc1Oc1ccc(Cl)cc1Cl", "note": "[Triclosan]", "percent growth inhibition of drug alone": "107 ± 2.6"}, {"smiles": "O=C(CCCN1CCC2(CC1)C(=O)NCN2c1ccccc1)c1ccc(F)cc1", "note": "[Spiperone]", "percent growth inhibition of drug alone": "2.07 ± 2.2"}]}]}
